Screening results (PubChem BioAssay)
GLP1R inv ag: qHTS of GLP-1 Receptor Inverse Agonists (Inhibition Mode) | Glucagon-like peptide 1 receptor (Homo sapiens), P43220 | HEK293 GLP-1R CRE-luciferase, luminescence, 24 h; GLP-1R form is constitutively active | Potency, µM (titrated, usually from 38.3 µM), for inactives: at the highest dose activity change, negative = inhibition, usual class: inhibitors | 410,000 compounds, 1.6% hits | AID 624417, 2012; note: % is set by controls: 0 for no effect and ±100 for the full control effect; nearly all actives have a fitted effect of over 55% in size
Target sequence (P43220 whole entry, looked up): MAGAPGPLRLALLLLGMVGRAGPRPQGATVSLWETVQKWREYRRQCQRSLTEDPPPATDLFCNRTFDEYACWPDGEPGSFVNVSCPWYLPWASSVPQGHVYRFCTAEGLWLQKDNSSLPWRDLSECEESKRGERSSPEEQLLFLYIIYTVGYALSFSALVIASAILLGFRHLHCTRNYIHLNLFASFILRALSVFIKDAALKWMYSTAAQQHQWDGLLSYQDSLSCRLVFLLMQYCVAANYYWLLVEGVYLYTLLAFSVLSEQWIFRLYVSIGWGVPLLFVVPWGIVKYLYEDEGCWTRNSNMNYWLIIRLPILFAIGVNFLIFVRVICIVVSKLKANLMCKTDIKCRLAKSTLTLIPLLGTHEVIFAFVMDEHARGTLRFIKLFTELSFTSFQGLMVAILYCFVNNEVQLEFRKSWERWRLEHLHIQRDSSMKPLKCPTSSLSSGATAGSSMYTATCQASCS
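Seeding at 200 cells/uL, 12 h culture, 24 hr compound treatment, then luciferase reagent and a luminescence read; cells are HEK293 stably expressing a constitutively active GLP-1R plus cAMP-responsive luciferase.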
HEK293 tox: qHTS of GLP-1 Receptor Inverse Agonists: Cytotox Screen. Potency, µM (doses to about 38.3 µM), for the others: top-dose activity change, negative = inhibition, hits mostly inhibitors. 410,000 compounds, 0.13% hits. HEK293 cAMP-luciferase reporter cells, luminescence, 24 h;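 note: loss of luciferase light is scored as toxicity; % is set by controls: 0 for no effect and ±100 for the full control effect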
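Luminescence readout: signal drop marks cytotoxicity. Plated cells grew 12 h at 37 °C, 5% CO2, received 23 nL compound for 24 h, then got luciferase reagent, read after 12 min at RT.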
PTHR1 ag: qHTS for PTHR1 Agonists: Primary Screen; HEK293 GP2 PTHR1 cells, GloSensor cAMP luminescence, 1 h; 410,000 compounds, 0.075% hits; Potency, µM (series often up to 115 µM), for inactives: at the highest dose activation, most hits filed as activators; note: nearly all actives have a fitted effect of over 55% in size
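HEK-293-derived GP2 cells expressing PTHR1 and a GloSensor cAMP reporter, 3,000/well, plated overnight, given luciferin plus IBMX (each 0.5 mM as added) for 1 h at 37 °C, then compound for 1 h at 37 °C. Luminescence was read after 15 min at room temperature.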
GLP-1R agonist: qHTS of GLP-1 Receptor Agonists; Glucagon-like peptide 1 receptor (Homo sapiens), P43220; HEK293 GLP-1R CRE-luciferase, luminescence, 4-6 h; cells express a hypersensitive GLP-1R form; Potency, µM (top dose mostly 45.6 µM), inactives show at the highest dose activation, most hits filed as activators; 380,000 compounds, 0.007% hits; AID 624172, 2012; note: % of control where 0% means no effect
RGS4 inhibitor: Inhibitors of Regulator of G Protein Signaling (RGS) 4: qHTS. Regulator of G-protein signaling 4 (Homo sapiens), P49798. 390,000 compounds, 0.039% hits. Transcreener GDP fluorescence polarization, RGS4-accelerated GTP hydrolysis. Potency, µM (highest dose often 114 µM), for the others: at the highest dose activity change, negative = inhibition, usual class: inhibitors; note: % is set by controls: 0 for no effect and ±100 for the full control effect; nearly all actives have a fitted effect of over 75% in size
Target sequence (P49798 whole entry, looked up): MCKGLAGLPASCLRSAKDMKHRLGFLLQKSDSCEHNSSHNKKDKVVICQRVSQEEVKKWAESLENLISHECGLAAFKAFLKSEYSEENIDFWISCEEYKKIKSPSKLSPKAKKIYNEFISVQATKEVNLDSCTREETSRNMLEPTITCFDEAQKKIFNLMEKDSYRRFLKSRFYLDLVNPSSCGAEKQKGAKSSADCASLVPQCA
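MLSMR compounds (23 nl, pin-transferred) preincubated 10 min at room temperature with a 500nM (2x) first reagent, then RGS4 at 900nM (2x) plus Transcreener GDP mix added; fluorescence polarization (620/688 nm) read before and after 90 min at 30 °C.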
* hit, by the source's call; [ ] = another dose, or the depositor's remark. A selection: hits, their analogues and other compounds. The true share with any hit is near 1.7%. Calls come from the whole dose curve; as a rule, active = well fitted curve in the direction sought with a large enough effect; inconclusive = small, poorly fitted or top-dose-only effect, or another doubt; inactive = no such curve, though single readings can be large; an effect the other way counts as inactive or inconclusive. Potency is the fitted concentration of half-maximal effect.

`CCN(N=O)c1ccc(C=C2C=Cc3ccccc32)cc1` gave GLP1R inv ag -8%, HEK293 tox -21%, PTHR1 ag inactive, GLP-1R agonist -12% and RGS4 inhibitor 2%.
Screening CCOC(=O)c1nc2sc3c(c2c(=O)n1C(C)C(=O)OCC)CCCC3 (stereo not given) returned GLP1R inv ag 1.3µM*, HEK293 tox 18%, PTHR1 ag -5%, GLP-1R agonist 26% and RGS4 inhibitor -9%.
`CN(C)CCCN(C(=O)c1ccc2c(c1)CCCC2)c1nc2ccc(Cl)cc2s1` gave GLP1R inv ag 5µM*, HEK293 tox -25%, PTHR1 ag -6%, GLP-1R agonist -47% and RGS4 inhibitor -11%.
Screening CCN(CC)c1ccc(C(=O)NNC(=O)c2cccn2C)cc1 returned GLP1R inv ag 25%, HEK293 tox -5%, PTHR1 ag -20%, GLP-1R agonist 7% and RGS4 inhibitor -6%.
Screening CCOC(=O)Cc1csc(NC(=O)Nc2cccc(Cl)c2)n1 returned GLP1R inv ag inconclusive, HEK293 tox -18%, PTHR1 ag -36%, GLP-1R agonist 11% and RGS4 inhibitor -13%.
Cc1cc(C(=O)COC(=O)c2cccnc2Cl)c(C)n1C was read as GLP1R inv ag 7.1µM*, HEK293 tox 1%, PTHR1 ag -56%, GLP-1R agonist -6% and RGS4 inhibitor 6%.
`CC(C(=O)NCc1ccc(Cl)cc1)n1ccc2cc(S(=O)(=O)N3CCCC3)ccc21` (stereo not given) gave GLP1R inv ag inconclusive, HEK293 tox 5%, PTHR1 ag -39% and RGS4 inhibitor 6%.
`O=C(Nc1ccc2c(c1)OCCO2)c1cccc(Cl)c1Cl` gave GLP1R inv ag 11µM*, HEK293 tox -12%, PTHR1 ag -21%, GLP-1R agonist -2% and RGS4 inhibitor 2%.
COc1cccc(C2CNC3(CCCC(C)C3)c3[nH]c4ccccc4c32)c1OC (stereo not given) was read as GLP1R inv ag inconclusive, HEK293 tox inconclusive, PTHR1 ag -42%, GLP-1R agonist -1% and RGS4 inhibitor -33%.
Screening CCN(CC)CCNC(=O)c1ccc(NC(=O)c2ccc(S(=O)(=O)N3CCCCCC3)cc2)cc1 returned GLP1R inv ag inconclusive, HEK293 tox inconclusive, PTHR1 ag -14%, GLP-1R agonist 6% and RGS4 inhibitor -36%.
CC(C)(C)NC(=O)c1ccc2c(c1)C1C3CCC(C3)C1C(c1ccccc1)N2 (stereo not given) was read as GLP1R inv ag 2.8µM*, HEK293 tox 3%, PTHR1 ag inactive, GLP-1R agonist -1% and RGS4 inhibitor -17%.
For CCCOc1cccc(C(=O)Nc2ccc(-c3nc4ccccc4o3)cc2)c1 the results were GLP1R inv ag 16%, HEK293 tox 0%, PTHR1 ag -18% and RGS4 inhibitor -8%.
For COc1ccc(S(=O)(=O)Nc2cc3c4c(oc3c3ccccc23)CCCC4=O)cc1 the results were GLP1R inv ag 5µM*, HEK293 tox inconclusive, PTHR1 ag 0%, GLP-1R agonist 4% and RGS4 inhibitor -8%.
`CCOC(=O)c1c(C)[nH]c(C)c1S(=O)(=O)N1CCC(C(=O)Nc2ccc(C)c(N(C)C)c2)CC1` gave GLP1R inv ag -1%, HEK293 tox 1%, PTHR1 ag inactive and RGS4 inhibitor 1%.
`Cc1ccc(-c2cnc3c(Nc4cccc(OC(F)(F)C(F)F)c4)nccn23)cc1` gave GLP1R inv ag inconclusive, HEK293 tox -10%, PTHR1 ag -45% and GLP-1R agonist 2%.
Screening COc1ccc(NC(=O)Nc2ccc3c(c2)C(=O)N([C@@H](C)CO)C[C@@H](C)[C@@H](CN(C)S(=O)(=O)c2cn(C)cn2)O3)cc1 returned GLP1R inv ag 9%, HEK293 tox 0%, PTHR1 ag 3%, GLP-1R agonist -2% and RGS4 inhibitor 21%.
Screening Cc1ccc(C(=O)N2c3ccccc3N(Cc3ccccc3)C(=O)C2(C)C)cc1 returned GLP1R inv ag 11µM*, HEK293 tox 26%, PTHR1 ag -22%[57.5 µM], GLP-1R agonist 0% and RGS4 inhibitor 19%.
`O=[N+]([O-])c1ccc(/C=C/c2ccc3cccc(O)c3n2)cc1` gave GLP1R inv ag 3%, HEK293 tox -55%, PTHR1 ag -13%, GLP-1R agonist -1% and RGS4 inhibitor -3%.
Screening Nc1nc2c(ncn2[C@@H]2O[C@H](CNS(=O)(=O)N3CCCC3)[C@@H](O)[C@H]2O)c(=O)[nH]1 returned GLP1R inv ag 25%, HEK293 tox -4%, PTHR1 ag 17% and GLP-1R agonist -15%.
For COc1ccccc1N1CCN(CC(C)N(C(=O)C2CCCCC2)c2ccccn2)CC1 (stereo not given) the results were GLP1R inv ag 10µM*, HEK293 tox -3%, PTHR1 ag -4%, GLP-1R agonist 3% and RGS4 inhibitor 26%.
For COc1ccc(/C=N/Nc2ccccc2)cc1Cn1nc(C)c([N+](=O)[O-])c1C the results were GLP1R inv ag 4µM*, HEK293 tox -28%, PTHR1 ag inactive, GLP-1R agonist -2% and RGS4 inhibitor -8%.
`COC(=O)c1cn(CC(=O)N2C(C)CCCC2C)c2ccccc12` (stereo not given) gave GLP1R inv ag inconclusive, HEK293 tox 9%, PTHR1 ag -9%[57.5 µM], GLP-1R agonist -11% and RGS4 inhibitor 7%.
CCN(CC)CCCNc1ncnc2scc(-c3ccc(F)cc3)c12 was read as GLP1R inv ag 7.1µM*, HEK293 tox -9%, PTHR1 ag -9%, GLP-1R agonist -13% and RGS4 inhibitor -4%.
Screening CN(C)CCCN(C(=O)CCc1ccccc1)c1nc2ccc(Cl)cc2s1 returned GLP1R inv ag 3.5µM*, HEK293 tox inconclusive, PTHR1 ag -11%, GLP-1R agonist 0% and RGS4 inhibitor 6%.
`O=C(NCCN1CCOCC1)c1ccc(Cl)c(Cl)c1` gave GLP1R inv ag 18%, HEK293 tox -3%, PTHR1 ag inactive, GLP-1R agonist 13% and RGS4 inhibitor 4%.
`CCCCCCN1C[C@@H](O)[C@H](n2cc(-c3ccc(F)cc3)nn2)C[C@@H]1c1ccc(C)cc1` gave GLP1R inv ag 11%, HEK293 tox 0%, PTHR1 ag -89% and GLP-1R agonist 4%.
`CC(C)(C)NC(=O)NC(=O)COc1ccc(Br)cc1Br` gave GLP1R inv ag 10µM*, HEK293 tox -7%, PTHR1 ag -32%, GLP-1R agonist 13% and RGS4 inhibitor -2%.
